Laboratory results published in PubChem BioAssay AID1259343 (VanderVen Lab, College of Veterinary Medicine, Cornell …, 2017).
About 2,900 (47%) of roughly 6,200 compounds were called active. Rule as the data show it: active = inhibition above about 50%; inactive = the rest. The set was probably picked from earlier hits. This is one part of the list.

experiment: Mycobacterium tuberculosis growth inhibition, primary screen (AID 1259343); details: inhibition: at 10 µM, hits give high values; outcome: 10 uM

| SMILES | inhibition |
| --- | --- |
| CN(C)c1ccc(CN(C)S(=O)(=O)Cc2ccccc2)cc1 | 30.6% (inactive) |
| CCN(CC)S(=O)(=O)c1ccc(N=Nc2c(C)nn(-c3ccccc3)c2N)cc1 | 25.3% (inactive) |
| CC(C)(CNC(=O)CCc1ccco1)c1ccc(Br)cc1 | 11.2% (inactive) |
| CC(C)CCc1nc(Cn2c(C(F)(F)F)ccc(C(N)=O)c2=O)cs1 | 11.8% (inactive) |
| CCOc1ccc(-c2n[nH]c(=S)o2)cc1 | 48.7% (inactive) |
| Cc1nc(-n2nc(-c3cccs3)cc2NC(=O)CCC2CCCC2)[nH]c(=O)c1C | 101% (active) |
| CC(C)CNC(=O)CSc1n[nH]c(/C=C/c2ccc(F)cc2)n1 | 87% (active) |
| CC(NC(=O)CC1C=CCC1)c1ccc(C(F)(F)F)cc1 (stereo not drawn) | 12.8% (inactive) |
| COc1cccc(OC)c1OCCCOc1ccc(C)cc1Br | 87.8% (active) |
| O=C(CS(=O)CCOc1cccc(Br)c1)NCC1CCCCC1 (stereo not drawn) | 12.5% (inactive) |
| COc1ccc(CC(=O)Nc2cc(C)nn2-c2nc3c(c(=O)[nH]2)CCC3)cc1OC | 101% (active) |
| CC(C)(CNC(=O)Nc1nc2c(s1)CCCC2)c1cccs1 | 1.49% (inactive) |
| CN(Cc1ccccc1)c1ncnc(Oc2ccc3c(c2)OCO3)c1N | 28% (inactive) |
| CC(NC(=O)COc1ccccc1)c1ccccc1Cl (stereo not drawn) | 85.4% (active) |
| O=C1OC(c2ccccc2)OC(=O)C1=Cc1ccc(OCc2ccc3c(c2)OCO3)cc1 (stereo not drawn) | 84.2% (active) |
| CC(C)Oc1ccc(NC(=O)C2CCOCC2)cc1Cl | 95.4% (active) |
| COc1cccc(CC(=O)N2CCOC(COc3ccc(F)cc3)C2)c1 (stereo not drawn) | 24% (inactive) |
| O=C(Nc1cnc(-c2ccccc2)nc1)C1CCCC1 | 48.4% (inactive) |
| CC(C)CC1=NN(C(=O)c2cccc(Br)c2)C(O)(C(F)(F)F)C1 (stereo not drawn) | 23% (inactive) |
| O=C(Nc1ccc2scnc2c1)C1CC(=O)N(CC2CC2)C1 (stereo not drawn) | 34.9% (inactive) |
| Oc1ccccc1CN1CCCn2cccc2C1c1cccc(C(F)(F)F)c1 (stereo not drawn) | 22.1% (inactive) |
| CCN(CC(C)C#N)C(=O)Nc1ccc(-c2csnn2)cc1 (stereo not drawn) | 80.5% (active) |
| CCC(C)N=Cc1c(NCc2ccco2)nc2c(C)cccn2c1=O (stereo not drawn) | 4.74% (inactive) |
| O=c1cc(CN2CCc3ccccc32)occ1OCc1ccc(Cl)cc1 | 1.87% (inactive) |
| CC1CCC(NC(=O)c2sccc2-n2cccc2)CC1 (stereo not drawn) | 87.7% (active) |
| CC(C)NC(=O)c1ccc(-c2ccc([N+](=O)[O-])cc2Cl)o1 | 37.9% (inactive) |
| C=CCN1C(=O)C(=O)N(CC2CCCCC2)C1=O | 43.2% (inactive) |

| SMILES | inhibition |
| --- | --- |
| Cc1c(CN(C)Cc2nc(Cc3cccc(C(F)(F)F)c3)no2)[nH]c2ccccc12 | 66.5% (active) |
| Oc1ccccc1OCc1nc2ccccc2s1 | 54.7% (active) |
| COc1ccc(-n2nnnc2SCc2ccc(C#N)cc2)cc1 | 82.8% (active) |
| Cc1ccc2nc(C3CCN(c4nncc(-c5ccc(Cl)cc5)n4)CC3)[nH]c2c1 | 37.6% (inactive) |
| COc1ccc(OCCCCOc2ccccc2)cc1 | 27.8% (inactive) |
| COCCCn1c(-c2ccccc2)nc2oc3cc(OC)ccc3c(=O)c2c1=O | -18.5% (inactive) |
| NC(=S)c1cccc(Br)c1 | 22.8% (inactive) |
| CCOc1ccccc1NC(=O)Nc1ccc(Nc2cc(OC(C)C)nc(C)n2)cc1 | 14.6% (inactive) |
| CC(C)c1ccc(-c2nnn(CC(=O)c3ccc(O)cc3)n2)cc1 | 55.7% (active) |
| O=S(=O)(NCCC1=CCCCC1)c1cccc2nonc12 | -1.1% (inactive) |
| CS(=O)(=O)c1nc(-c2ccccc2)cc(C(F)(F)F)n1 | 99.7% (active) |
| O=S(=O)(c1ccc(F)cc1)N1CCCC(OCc2cc(F)cc(F)c2)C1 (stereo not drawn) | 2.58% (inactive) |
| COCCCCC(=O)Nc1cc(C(F)(F)F)[nH]n1 | 78% (active) |
| Cc1cccc(-n2cc(CN3CCN(C(=O)c4ccco4)CC3)c(-c3cccc(F)c3)n2)c1 | 24.8% (inactive) |
| O=C(COc1ccc([N+](=O)[O-])cc1)NCC1CCCCC1 | -9.56% (inactive) |
| O=C(c1ccco1)N1CCC(CCc2ccc(-c3ccccc3)cc2)CC1 | 81% (active) |
| CC1(C)OC(=O)C(=CNc2ccc3ccccc3c2)C(=O)O1 | 20.6% (inactive) |
| O=C(O)c1c(NC(=O)C2CCCCC2)sc2c1CCC2 | 79.8% (active) |
| CC1CCC(N(C)C(=O)NCc2ncc(-c3ccccc3)o2)CC1 (stereo not drawn) | 76.1% (active) |
| COCCn1c(O)c(C=NNC(=O)c2cc(Cl)ccc2O)c(=O)[nH]c1=S | 45.1% (inactive) |
| CCc1ccc(C(O)c2ncc(-c3cccc(C(F)(F)F)c3)[nH]2)cc1 (stereo not drawn) | 34% (inactive) |
| O=C(CCl)Nc1nc(-c2c[nH]c3ccccc23)cs1 | -41.1% (inactive) |
| COC(=O)C1CCCc2c1ccn2CC=C(C)C (stereo not drawn) | 27.3% (inactive) |
| CSc1nnc(SCc2nc3sc(C(=O)O)c(C)c3c(=O)[nH]2)s1 | 80.8% (active) |
| O=C(Nc1cccc(-c2cccc(Cl)c2)c1)C1CCN(C(=O)c2csnn2)CC1 | -4.87% (inactive) |
| COc1ccnc(NC2CCC(c3ccccc3)CC2)n1 (stereo not drawn) | 68.9% (active) |
